Measured values reported in PubChem BioAssay AID652197 (Broad Institute, 2013).
Out of some 340,000 compounds screened, about 500 (0.15%) were called active. What follows is part of a selection rich in actives, with near analogues and random picks from the rest. Unmarked numbers belong to inactive results.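 The calls were made as follows: active = mean replicate inhibition of at least 30%, or all replicates individually reaching that 30% level; inactive = mean below 30% and not every replicate reaching it.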

molecular target: Endoplasmic reticulum aminopeptidase 1 (Homo sapiens) (UniProt Q9NZ08); assay: inhibition of ERAP1 peptide trimming enzyme – biochemical, single point, plate reader, primary screen (AID 652197); details: recombinant ERAP1, Leu-AMC fluorescence, 60 min; at 10.7 µM; stronger effect = higher value;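 also: 0% = neutral control wells and 100% = L-leucinethiol positive control wells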
Sequence (Q9NZ08 whole entry, looked up): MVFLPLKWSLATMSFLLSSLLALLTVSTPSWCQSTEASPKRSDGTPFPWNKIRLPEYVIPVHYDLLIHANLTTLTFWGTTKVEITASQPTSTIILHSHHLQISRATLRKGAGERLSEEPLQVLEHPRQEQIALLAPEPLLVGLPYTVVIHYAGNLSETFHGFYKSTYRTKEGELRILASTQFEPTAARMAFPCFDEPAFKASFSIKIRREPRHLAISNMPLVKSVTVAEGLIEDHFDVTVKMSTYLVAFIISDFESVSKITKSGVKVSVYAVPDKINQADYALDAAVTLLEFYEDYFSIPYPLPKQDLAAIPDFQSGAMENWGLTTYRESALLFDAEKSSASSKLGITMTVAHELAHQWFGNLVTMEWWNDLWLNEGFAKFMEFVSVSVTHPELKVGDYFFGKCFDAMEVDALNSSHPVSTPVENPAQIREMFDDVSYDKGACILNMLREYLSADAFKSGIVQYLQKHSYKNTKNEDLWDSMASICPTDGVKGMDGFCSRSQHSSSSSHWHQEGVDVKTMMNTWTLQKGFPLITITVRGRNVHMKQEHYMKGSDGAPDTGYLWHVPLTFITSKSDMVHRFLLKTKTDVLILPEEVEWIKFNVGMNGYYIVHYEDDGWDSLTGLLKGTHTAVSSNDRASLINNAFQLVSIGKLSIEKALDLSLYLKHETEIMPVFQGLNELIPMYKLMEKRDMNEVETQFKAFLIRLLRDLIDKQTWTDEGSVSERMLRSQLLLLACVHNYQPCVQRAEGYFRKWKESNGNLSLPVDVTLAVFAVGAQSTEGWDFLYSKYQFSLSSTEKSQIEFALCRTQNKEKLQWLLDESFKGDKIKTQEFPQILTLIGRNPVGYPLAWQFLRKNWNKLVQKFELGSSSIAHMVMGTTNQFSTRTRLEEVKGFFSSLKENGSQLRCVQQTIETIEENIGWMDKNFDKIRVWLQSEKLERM

In order of falling inhibition:
1. COc1cccc(NC(=O)N[C@H]2C=C[C@H](CC(=O)NCc3ccccn3)O[C@@H]2CO)c1  6.83%
2. CO[C@H]1CN(C)C(=O)c2ccc(NC(=O)C3CC3)cc2OC[C@@H](C)N(C(=O)CN2CCOCC2)C[C@H]1C  5.08%
3. C/C=C/c1ccc2c(c1)O[C@H](CN(C)Cc1cccc(F)c1)[C@H](C)CN([C@H](C)CO)S2(=O)=O  3.38%
4. CO[C@@H]1CN(C)C(=O)c2ccc(NC(=O)Nc3cc(F)ccc3F)cc2OC[C@@H](C)N(C)C[C@@H]1C  2.65%
5. COc1ccc(CNC(=O)C[C@H]2C[C@@H]3c4cc(NC(=O)NC5CCCC5)ccc4O[C@@H]3[C@H](CO)O2)cc1  2.29%
6. CO[C@@H]1CC[C@@H]2CCOc3c(C#N)cccc3C(=O)N(C)C[C@H](C)C(=O)N(C)C[C@H]1O2  0.999%
7. COc1ccccc1CN1[C@H](CO)[C@@H](c2ccccc2)C12CN(C(=O)c1cnccn1)C2  0.797%
8. C[C@H]1CCCCO[C@H](CN(C)C(=O)NC2CCCCC2)[C@@H](C)CN([C@@H](C)CO)C(=O)c2cc(NC(=O)Nc3ccc4c(c3)OCO4)ccc2O1  -0.479%
9. CO[C@@H](CN(C)S(=O)(=O)c1ccccc1)[C@H](C)CN(Cc1ccccc1Cl)[C@H](C)CO  -0.894%
10. COc1ccccc1C#Cc1ccc([C@@H]2[C@H](CO)N3CCCCN(CCC(F)(F)F)C[C@@H]23)cc1  -1.03%
11. CCC(=O)N1[C@H](C(=O)NC2CCC2)[C@@H](CO)[C@@H]2Cn3c(cccc3=O)[C@@H]21  -1.13%
12. O=C(CCN1CCCCC1)NCC[C@@H]1CC[C@H](NS(=O)(=O)c2cccc(Cl)c2)[C@H](CO)O1  -1.39%
13. COc1ccc(S(=O)(=O)N(C)C[C@@H]2Oc3ccc(NC(=O)C4CC4)cc3CC(=O)N([C@@H](C)CO)C[C@H]2C)cc1  -1.45%
14. C[C@@H](NC(=O)C[C@H]1C[C@@H]2c3cc(NC(=O)C4CCC4)ccc3O[C@@H]2[C@@H](CO)O1)c1ccccc1  -1.46%
15. CNC[C@H]1Oc2cc(-c3ccc(OC)cc3)ccc2S(=O)(=O)N([C@H](C)CO)C[C@@H]1C  -1.76%
16. C/C=C/c1ccc2c(c1)[C@H]1[C@H](CCN1S(=O)(=O)c1cn(C)cn1)[C@H](CO)N2  -3.06%
17. CO[C@@H]1CC[C@@H]2CCOc3c(C#N)cccc3C(=O)N(C)C[C@@H](OC)[C@@H](C)C(=O)N(C)C[C@H]1O2  -3.74%
